AmpC detergent = inhibitors of E. coli AmpC beta-lactamase with detergent. P00811. AmpC hydrolysis of nitrocefin, absorbance 480 nm, 0.01% Triton. Potency, µM (top dose mostly 114 µM), inactives show at the top dose activity change, negative = inhibition, hits mostly inhibitors. 370,000 tested, 0.041% active. AID 485294;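 note: potency is the fitted concentration of half-maximal effect; 0% = no-compound wells and -100% = no-enzyme wells; nearly all actives have a fitted effect of over 25% in size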
Target sequence (P00811 whole entry, looked up): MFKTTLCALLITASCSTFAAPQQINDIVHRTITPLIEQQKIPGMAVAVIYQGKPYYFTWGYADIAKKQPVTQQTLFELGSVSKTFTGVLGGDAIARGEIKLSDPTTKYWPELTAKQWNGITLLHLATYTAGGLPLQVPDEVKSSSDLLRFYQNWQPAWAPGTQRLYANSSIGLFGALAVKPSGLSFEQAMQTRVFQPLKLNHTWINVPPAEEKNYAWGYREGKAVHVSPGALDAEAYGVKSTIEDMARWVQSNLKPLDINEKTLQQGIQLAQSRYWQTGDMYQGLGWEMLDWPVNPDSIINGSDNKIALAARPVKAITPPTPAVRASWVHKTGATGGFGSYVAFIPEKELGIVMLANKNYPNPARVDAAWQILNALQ
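AmpC (5.3 nM in the dispensed reagent) in 20 mM phosphate pH 7.0 with 0.01% (detergent screen) or 0.0001% Triton X-100 was preincubated with compounds for 15 min at room temperature. Nitrocefin was then added from an 800 uM solution, and hydrolysis was followed at 480 nm.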
Vaccinia Venus = vaccinia inhibition (Venus reporter) | Vaccinia virus Venus reporter expression, fluorescence | Potency, µM (doses to about 36.5 µM), inactives show at the top dose activity change, negative = inhibition, most hits filed as inhibitors | 330,000 tested, 0.46% active | AID 720580; calls by dose curve; tested in A549 cells; note: potency is the fitted concentration of half-maximal effect; % is set by controls: 0 for no effect and ±100 for the full control effect; nearly all actives have a fitted effect of over 30% in size
Vaccinia mCherry = inhibitors of vaccinia virus infection (mCherry reporter signal). Vaccinia virus mCherry reporter infection, fluorescence. Potency, µM (doses to about 36.5 µM), for the others: at the top dose activity change, negative = inhibition, hits mostly inhibitors. 310,000 tested, 0.63% active. AID 720579; calls by dose curve; tested in A549 cells; note: potency is the fitted concentration of half-maximal effect; % is set by controls: 0 for no effect and ±100 for the full control effect; nearly all actives have a fitted effect of over 35% in size
AmpC inh no detg = AmpC beta-lactamase inhibition without detergent; P00811; AmpC nitrocefin hydrolysis, absorbance 480 nm, 0.0001% Triton; Potency, µM (doses to about 57.1 µM), for inactives: at the top dose activity change, negative = inhibition, hits mostly inhibitors; 330,000 tested, 0.52% active; AID 485341;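 note: potency is the fitted concentration of half-maximal effect; plate controls were no compound for no effect and no enzyme for full effect; nearly all actives have a fitted effect of over 20% in size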
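20 mM phosphate pH 7.0 + 0.01% (detergent screen) or 0.0001% Triton X-100; 5.3 nM AmpC reagent; cpd preinc 15 min RT; nitrocefin (800 uM stock) to start; A480 q20 s × 4 min; Activity was normalised to no-enzyme and no-compound control wells.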
AMA1-RON2 inh = inhibitors of Plasmodium falciparum AMA1-RON2 interaction. AlphaScreen AMA1-biotinylated RON2 peptide binding. Potency, µM (highest dose often 58.2 µM), for the others: top-dose activity change, negative = inhibition, most hits filed as inhibitors. 360,000 tested, 0.2% active. AID 720542;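 note: potency is the fitted concentration of half-maximal effect; 0% = vehicle wells and -100% = peptide control; nearly all actives have a fitted effect of over 45% in size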
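AMA1 (3D7) with his tag at 25 nM final met compounds first, then biotinylated RON2 peptide at 25 nM; detection used donor plus acceptor beads, 10 µg/mL apiece, read by AlphaScreen after 30 min at room temperature.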
SARS PLpro yeast-1 = inhibitors of SARS-CoV papain-like protease in yeast | S. cerevisiae expressing SARS-CoV PLpro, growth rescue | Potency, µM (highest dose often 32.9 µM), inactives show top-dose activity, positive = growth rescue, hits mostly activators | 330,000 tested, 0.19% active | AID 485353; calls by dose curve; note: potency is the fitted concentration of half-maximal effect; 0% is about no effect; nearly all actives have a fitted effect of over 55% in size
SARS PLpro yeast-2 = Validates SARS-CoV PLpro inhibitor hits in yeast; shares compounds with SARS PLpro yeast-1; yeast expressing SARS-CoV PLpro, growth phenotype rescue; calls only; 1,000 tested, 19% active; call rule not given here
Starred values were filed as active, the others as inactive; i = inactive; ? = inconclusive; · = not tested or not shown; + = active, no number; [ ] = another dose, or the depositor's remark. Only some compounds are listed: those with a hit (about 1.3% of all), similar ones and a draw of the others. Unless noted, calls come from the whole dose curve; as a rule, active = well fitted curve in the direction sought with a large enough effect; inconclusive = small, poorly fitted or top-dose-only effect, or another doubt; inactive = no such curve, though single readings can be large; an effect the other way counts as inactive or inconclusive.

SMILES | AmpC detergent | Vaccinia Venus | Vaccinia mCherry | AmpC inh no detg | AMA1-RON2 inh | SARS PLpro yeast-1 | SARS PLpro yeast-2
Cc1ncc2c(c1CNC(=O)CN1CCCC1)CCN(C(=O)c1ccc(F)cc1F)C2 | · | 13% | -7% | · | · | · | ·
COc1ccc(/C=C(\C#N)C(=O)OCC(=O)NCc2ccc(Cl)cc2)cc1 | -1% | · | · | -29% | · | ? | i
C=CCC[C@@H](Cc1ccc(F)cc1)C(=O)OC[C@H](Cc1c[nH]c2ccccc12)NC(=O)[C@@H](CC=C)CC(=O)N[C@H](CO)Cc1ccccc1 | · | ? | i | 33% | 24% | 3% | ·
O=C(C1CCCCC1)N1CCOc2ccc(CN3CCN(Cc4ccccn4)CC3)cc2C1 | · | 6% | -9% | · | · | · | ·
CCCCCCCCN1[C@@H](CC(C)=O)c2ccc(/C=C/C(C)=O)cc2S1(=O)=O | · | -5% | -16% | · | · | · | ·
Cc1ccc(-c2nc3ccccc3c(=O)n2-c2cc(C)ccn2)cc1 | -3% | -4% | -15% | 9% | 9% | 4µM* | i
COc1ccc(C(=O)N2CCC3(CC2)c2ccccc2[C@@H](NC(=O)c2ccccn2)[C@@H]3OC)c(O)c1 | · | -2% | -19% | · | · | · | ·
O=C(N/N=C/c1ccc(O)c(O)c1O)/C(=C/c1ccc([N+](=O)[O-])cc1)NC(=O)c1ccccc1 | -4% | -8% | -21% | -42% | 37% | 2.5µM* | i
CCc1nnc(NC(=O)c2ccc(S(=O)(=O)N3CCCc4ccccc43)cc2)o1 | -6% | -27% | -29% | -46% | -1% | 20µM* | i
C[C@@H](c1ccccc1)N1C[C@H]2CCCN2c2cc(Br)ccc2S1(=O)=O | · | -25% | i | -35% | -3% | -7% | ·
O=C(O)CN1C(=O)/C(=C\c2cc(Br)ccc2OCc2ccccc2Cl)SC1=S | ? | -3% | i | -41% | 7% | -1% | ·
COc1ccc2c3n([n+]([O-])c2c1)CCN=C3c1ccc(Cl)cc1 | 1% | -11% | -9% | -16% | 16% | ? | i
CC(C)(CNC(=O)c1sc2cc(F)ccc2c1Cl)N1CCOCC1 | ? | -11% | -9% | -13% | 5% | ? | i
COc1cc(/C=N/n2c(SC)nnc(C(C)(C)C)c2=O)ccc1O | -13% | -17% | i | -24% | 9% | 16µM* | i
COc1ccc(S(=O)(=O)Nc2cccc3c2O[C@H](CN(C)Cc2ccc(Cl)c(Cl)c2)[C@@H](C)CN([C@H](C)CO)C3=O)cc1 | · | ? | -23% | 180% | -2% | ? | ?
COc1cccc(NC(=O)CN(C)C(=O)CC2CCCC2)c1 | · | -9% | -15% | · | -1% | · | ·
CC(C(=O)c1ccccc1)N1C(=O)c2ccccc2C1=O (stereo not given) | -2% | -8% | i | -8% | -4% | ? | i
O=C(CCN1CCN(C(c2ccccc2)c2ccccc2)CC1)N/N=C/c1ccc(O)cc1O | ? | ? | 20µM* | -33% | 29% | 4.5µM* | i
Cc1ncc2c(c1CNC(=O)CN1CCCCC1)CCN(C(=O)c1ccc(F)cc1Cl)C2 | · | -7% | -8% | · | · | · | ·
CSc1ncccc1C(=O)NCCN1Cc2ccccc2OC(c2ccccc2F)C1 (stereo not given) | · | 2% | -11% | · | · | · | ·
COc1ccc(-c2cc(=Nc3ccc(C)cc3)c3ccccc3o2)cc1 | -5% | -9% | -6% | -13% | -5% | -14% | ·
COc1ccccc1-c1ccnc(-n2ncc(C(=O)NCc3ccncc3)c2C)n1 | · | -18% | ? | · | · | · | ·
COc1cccc(CN(C)C(=O)CC2C(=O)NCCN2C2Cc3ccccc3C2)c1 (stereo not given) | -5% | -13% | -11% | 105% | -4% | · | i
Cc1ccccc1-c1nnc(SCC(=O)NCC2CCCO2)o1 (stereo not given) | 0% | · | · | -8% | 15% | 2% | ·
Cc1[nH]c(=S)sc1Cc1ccc(F)cc1 | -10% | ? | ? | -31% | 22%[11.6 µM] | 10µM* | i
CCCN1C(=O)SC(CC(=O)Nc2ccccc2C)C1=O (stereo not given) | -5% | -20% | · | -15% | 7% | ? | i

Screening results as filed in PubChem BioAssay.
